# Results: PubChem BioAssay
# Unmarked numbers belong to inactive results. Active and inactive are the calls of the source.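 How the source made its calls, unless noted: active means compound whose remaining NAD level is above about 45 nM (limit read from the data); inactive means the rest.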
# Target: NAD(+) hydrolase SARM1 (Homo sapiens) (UniProt Q6SZW1)
# Assay: blocking NAD cleavage by SARM1 SAM-TIR – cell lysate, NAD-Glo luminescence (AID 1508614);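 further: higher remaining NAD means stronger inhibition of SARM1 NADase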
# Details: SAM-TIR HEK293T lysate NADase, at 1 µM, hits give high values
# Chain of NAD(+) hydrolase SARM1 (Homo sapiens) (Q6SZW1 whole entry, looked up): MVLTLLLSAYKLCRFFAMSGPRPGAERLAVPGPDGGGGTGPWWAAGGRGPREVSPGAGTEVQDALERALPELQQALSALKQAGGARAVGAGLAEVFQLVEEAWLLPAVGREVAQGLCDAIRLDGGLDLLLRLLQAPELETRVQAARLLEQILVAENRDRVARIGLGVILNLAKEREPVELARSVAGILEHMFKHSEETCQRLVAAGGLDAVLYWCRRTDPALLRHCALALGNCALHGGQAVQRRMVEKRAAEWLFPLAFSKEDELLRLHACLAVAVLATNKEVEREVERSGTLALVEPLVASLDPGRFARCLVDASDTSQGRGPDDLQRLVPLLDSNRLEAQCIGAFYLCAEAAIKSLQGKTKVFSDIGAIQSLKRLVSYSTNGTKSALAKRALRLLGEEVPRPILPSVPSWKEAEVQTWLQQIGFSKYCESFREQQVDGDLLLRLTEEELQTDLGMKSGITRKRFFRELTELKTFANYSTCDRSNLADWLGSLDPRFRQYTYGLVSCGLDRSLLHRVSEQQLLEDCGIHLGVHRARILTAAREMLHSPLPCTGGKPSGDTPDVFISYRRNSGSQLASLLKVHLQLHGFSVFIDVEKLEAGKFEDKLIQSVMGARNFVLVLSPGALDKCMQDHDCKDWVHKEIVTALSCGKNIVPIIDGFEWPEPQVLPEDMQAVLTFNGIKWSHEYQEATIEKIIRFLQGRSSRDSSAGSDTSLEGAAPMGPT
row,Compound,remaining NAD [nM]
1,CO[C@@]12[C@H](COC(N)=O)C3=C(C(=O)C(C)=C(N)C3=O)N1C[C@@H]1N[C@@H]12,10
2,CN1CCN(CC(=O)N2c3ccccc3C(=O)Nc3cccnc32)CC1,10
3,CCCc1cc(C(N)=S)ccn1,10
4,CC(=O)O[C@]1(C(C)=O)CC[C@H]2[C@@H]3C=C(Cl)C4=CC(=O)[C@@H]5C[C@@H]5[C@]4(C)[C@H]3CC[C@@]21C,10
5,COc1cc(NS(=O)(=O)c2ccc(N)cc2)nc(OC)n1,10
6,Cc1ncc([N+](=O)[O-])n1CCO,10
7,O=C(O)c1ccccc1Nc1cccc(C(F)(F)F)c1,10
8,CC(=O)Oc1ccccc1C(=O)O,10
9,CC(=O)N[C@@H](CS)C(=O)O,10
10,CN1C(C(=O)Nc2ccccn2)=C(O)c2sccc2S1(=O)=O,10
11,NC[C@H](O)c1ccc(O)c(O)c1,10
12,NCCCCCC(=O)O,10
13,NS(=O)(=O)c1cc2c(cc1Cl)NC(C(Cl)Cl)NS2(=O)=O (stereo not drawn),10
14,CC(C)(Oc1ccc(CCNC(=O)c2ccc(Cl)cc2)cc1)C(=O)O,10
15,Cc1cc(C(C)(C)C)cc(C)c1CC1=NCCN1,10
16,CC1(C)NC(=O)N(c2ccc([N+](=O)[O-])c(C(F)(F)F)c2)C1=O,10
17,COc1cc2c3cc1Oc1cc(ccc1O)C[C@@H]1c4c(cc(OC)c(O)c4Oc4ccc(cc4)C[C@@H]3N(C)CC2)CC[N+]1(C)C,10
18,O=C1NCC2(CCN(CCc3ccccc3)CC2)O1,10
19,CCOC(=O)[C@H](CCc1ccccc1)N[C@@H](C)C(=O)N1CCC[C@H]1C(=O)O,10
20,CC(C)NC[C@@H](O)COc1cccc2ccccc12,10

row,Compound,remaining NAD [nM]
1,CN1CCN(CCCN2c3ccccc3Sc3ccc(Cl)cc32)CC1,10
2,O=C(CCCN1CCN(c2ccccn2)CC1)c1ccc(F)cc1,10
3,C[C@@](Cc1ccc(O)c(O)c1)(NN)C(=O)O,10
4,C[N+](C)(C)CCOC(N)=O,12
5,CN(C)CCC(c1ccccc1)c1ccccn1 (stereo not drawn),10
6,C[C@](N)(Cc1ccc(O)c(O)c1)C(=O)O,10
7,C[C@H]1c2cccc(O)c2C(O)=C2C(=O)[C@]3(O)C(O)=C(C(N)=O)C(=O)[C@@H](N(C)C)[C@@H]3[C@@H](O)[C@@H]21,10
8,C[C@]12CC[C@@H]3c4ccc(O)cc4CC[C@H]3[C@@H]1C[C@@H](O)[C@@H]2O,10
9,CCO/C([O-])=N/c1c[n+](N2CCOCC2)no1,10
10,C[n+]1cc2c3c(ccc2c2ccc4cc5c(cc4c21)OCO5)OCO3,10
11,Nc1ccc(N=Nc2ccccc2)c(N)n1,10
12,CCN(CC)C(C)CN1c2ccccc2Sc2ccccc21 (stereo not drawn),10
13,CN(Cc1cc(Br)cc(Br)c1N)C1CCCCC1,10
14,Cc1ccc(S(=O)(=O)NC(=O)NN2CC3CCCC3C2)cc1 (stereo not drawn),10
15,COC(=O)[C@@H]1[C@H]2C[C@H]3c4[nH]c5ccccc5c4CCN3C[C@@H]2CC[C@@H]1O,10
16,CN(C)CCCN1c2ccccc2Sc2ccccc21,10
17,CN(C)C(=O)Oc1cccc([N+](C)(C)C)c1,10
18,CC(=O)Oc1ccc(C(c2ccc(OC(C)=O)cc2)c2ccccn2)cc1,10
19,C=Cc1c(C)c2cc3[nH]c(cc4nc(cc5nc(cc1[nH]2)C(C)=C5CCC(=O)O)C(CCC(=O)O)=C4C)c(C)c3C=C,10

# Target: Mitogen-activated protein kinase 7 (Homo sapiens) (UniProt Q13164)
# Assay: Gal4-ERK5 driven luciferase induction – cell-based, HTS, primary screen (AID 1508626;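 active means luciferase signal above three times the same-plate solvent-only control wells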;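 further: luciferase driven by Gal4-ERK5 fusion binding five Gal4 sites before minimal TATA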)
# Details: HeLa Gal4-ERK5 transactivation, 18 h, at 5 µM, hits give high values
# Chain of Mitogen-activated protein kinase 7 (Homo sapiens) (Q13164 whole entry, looked up, the tested form may be a part): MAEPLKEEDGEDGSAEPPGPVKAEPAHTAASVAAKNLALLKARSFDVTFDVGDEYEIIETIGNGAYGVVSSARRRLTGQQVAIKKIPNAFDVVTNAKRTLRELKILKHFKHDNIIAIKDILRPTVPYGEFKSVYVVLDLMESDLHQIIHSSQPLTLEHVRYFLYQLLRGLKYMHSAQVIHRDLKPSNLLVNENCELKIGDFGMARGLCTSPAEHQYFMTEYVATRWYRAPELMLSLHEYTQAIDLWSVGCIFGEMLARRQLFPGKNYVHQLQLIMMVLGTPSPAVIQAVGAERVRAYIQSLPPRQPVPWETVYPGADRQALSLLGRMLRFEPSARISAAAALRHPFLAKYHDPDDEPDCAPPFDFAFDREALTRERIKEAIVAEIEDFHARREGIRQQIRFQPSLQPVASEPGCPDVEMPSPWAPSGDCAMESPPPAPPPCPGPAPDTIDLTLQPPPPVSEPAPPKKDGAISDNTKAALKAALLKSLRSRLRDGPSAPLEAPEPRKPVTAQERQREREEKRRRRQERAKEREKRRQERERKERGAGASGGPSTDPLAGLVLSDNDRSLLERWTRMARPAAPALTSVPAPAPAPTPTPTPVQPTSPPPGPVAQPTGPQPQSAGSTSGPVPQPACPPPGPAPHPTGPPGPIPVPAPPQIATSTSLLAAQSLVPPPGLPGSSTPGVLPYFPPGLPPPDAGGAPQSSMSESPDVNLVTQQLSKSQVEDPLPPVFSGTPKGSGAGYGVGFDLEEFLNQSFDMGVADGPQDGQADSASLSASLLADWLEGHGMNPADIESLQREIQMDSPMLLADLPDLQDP
row,Compound,luciferase signal
1,CO[C@@]12[C@H](COC(N)=O)C3=C(C(=O)C(C)=C(N)C3=O)N1C[C@@H]1N[C@@H]12,44 AU
2,CN1CCN(CC(=O)N2c3ccccc3C(=O)Nc3cccnc32)CC1,188 AU
3,CCCc1cc(C(N)=S)ccn1,96 AU
4,CC(=O)O[C@]1(C(C)=O)CC[C@H]2[C@@H]3C=C(Cl)C4=CC(=O)[C@@H]5C[C@@H]5[C@]4(C)[C@H]3CC[C@@]21C,52 AU
5,COc1cc(NS(=O)(=O)c2ccc(N)cc2)nc(OC)n1,48 AU
6,Cc1ncc([N+](=O)[O-])n1CCO,56 AU
7,O=C(O)c1ccccc1Nc1cccc(C(F)(F)F)c1,56 AU
8,CC(=O)Oc1ccccc1C(=O)O,92 AU
9,CC(=O)N[C@@H](CS)C(=O)O,40 AU
10,CN1C(C(=O)Nc2ccccn2)=C(O)c2sccc2S1(=O)=O,180 AU
11,NC[C@H](O)c1ccc(O)c(O)c1,60 AU
12,NCCCCCC(=O)O,40 AU
13,NS(=O)(=O)c1cc2c(cc1Cl)NC(C(Cl)Cl)NS2(=O)=O (stereo not drawn),48 AU
14,CC(C)(Oc1ccc(CCNC(=O)c2ccc(Cl)cc2)cc1)C(=O)O,40 AU
15,Cc1cc(C(C)(C)C)cc(C)c1CC1=NCCN1,44 AU
16,CC1(C)NC(=O)N(c2ccc([N+](=O)[O-])c(C(F)(F)F)c2)C1=O,100 AU
17,COc1cc2c3cc1Oc1cc(ccc1O)C[C@@H]1c4c(cc(OC)c(O)c4Oc4ccc(cc4)C[C@@H]3N(C)CC2)CC[N+]1(C)C,32 AU
18,O=C1NCC2(CCN(CCc3ccccc3)CC2)O1,52 AU
19,CCOC(=O)[C@H](CCc1ccccc1)N[C@@H](C)C(=O)N1CCC[C@H]1C(=O)O,64 AU
20,CC(C)NC[C@@H](O)COc1cccc2ccccc12,52 AU

row,Compound,luciferase signal
1,CN1CCN(CCCN2c3ccccc3Sc3ccc(Cl)cc32)CC1,80 AU
2,O=C(CCCN1CCN(c2ccccn2)CC1)c1ccc(F)cc1,92 AU
3,C[C@@](Cc1ccc(O)c(O)c1)(NN)C(=O)O,56 AU
4,C[N+](C)(C)CCOC(N)=O,72 AU
5,CN(C)CCC(c1ccccc1)c1ccccn1 (stereo not drawn),44 AU
6,C[C@](N)(Cc1ccc(O)c(O)c1)C(=O)O,68 AU
7,C[C@H]1c2cccc(O)c2C(O)=C2C(=O)[C@]3(O)C(O)=C(C(N)=O)C(=O)[C@@H](N(C)C)[C@@H]3[C@@H](O)[C@@H]21,64 AU
8,C[C@]12CC[C@@H]3c4ccc(O)cc4CC[C@H]3[C@@H]1C[C@@H](O)[C@@H]2O,64 AU
9,CCO/C([O-])=N/c1c[n+](N2CCOCC2)no1,56 AU
10,C[n+]1cc2c3c(ccc2c2ccc4cc5c(cc4c21)OCO5)OCO3,84 AU
11,Nc1ccc(N=Nc2ccccc2)c(N)n1,464 AU (active)
12,CCN(CC)C(C)CN1c2ccccc2Sc2ccccc21 (stereo not drawn),36 AU
13,CN(Cc1cc(Br)cc(Br)c1N)C1CCCCC1,56 AU
14,Cc1ccc(S(=O)(=O)NC(=O)NN2CC3CCCC3C2)cc1 (stereo not drawn),36 AU
15,COC(=O)[C@@H]1[C@H]2C[C@H]3c4[nH]c5ccccc5c4CCN3C[C@@H]2CC[C@@H]1O,44 AU
16,CN(C)CCCN1c2ccccc2Sc2ccccc21,44 AU
17,CN(C)C(=O)Oc1cccc([N+](C)(C)C)c1,48 AU
18,CC(=O)Oc1ccc(C(c2ccc(OC(C)=O)cc2)c2ccccn2)cc1,44 AU
19,C=Cc1c(C)c2cc3[nH]c(cc4nc(cc5nc(cc1[nH]2)C(C)=C5CCC(=O)O)C(CCC(=O)O)=C4C)c(C)c3C=C,56 AU
